These results are taken from PubChem BioAssay (NCATS).

Results filed as inconclusive are left out. Values without a mark were called inactive. The source made the active and inactive calls. Calls follow the shape of the dose curve; as a rule, active = well fitted inhibition curve with a large enough effect; inconclusive = small, poorly fitted or top-dose-only effect; inactive = flat fitted curve, though single readings scatter.

For experiment [1], the system named is KB-3-1. Put plainly: Cytotoxic Profiling of Annotated Libraries Using Quantitative High-Throughput Screening (AID 1296008). As to max response: % is scaled to controls: 0 for no effect and ±100 for the full control effect. To be noted: Five cell lines viability, CellTiter-Glo ATP luminescence, 48-72 h; max response: stronger effect = lower value. The method, boiled down: (§1)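 Cells exposed to compounds for 48 or 72 hr at 37 degrees Celsius. Viability read as ATP-coupled luminescence with CellTiter-Glo after 10 min at room temperature.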
On the technique in general: In ATP-based viability assays light output follows the ATP content of the culture.

The subject of experiment [2] is NIH3T3. The experiment is described as above. To be noted: Five cell lines viability, CellTiter-Glo ATP luminescence, 48-72 h; max response: stronger effect = lower value. The method, boiled down:
as §1

Experiment [3] relates to P93_24. Put plainly: qHTS profiling for inhibitors of Plasmodium falciparum proliferation (AID 504749). As to conditions: P. falciparum in erythrocytes, SYBR Green DNA, 72 h; series mostly up to 28.7 µM. The method, boiled down: (§2)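 Readout was DNA-dye fluorescence from lysed cultures, ex 485/em 535 nm. Parasitized red cells had grown 72 h with compound; data scaled between 0.29 uM artemisinin and DMSO wells and corrected using vehicle-only plates.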

Experiment [4] has as its system PAD. The experiment is described as above. As to conditions: P. falciparum in erythrocytes, SYBR Green DNA, 72 h; series mostly up to 28.7 µM. The method, boiled down:
as §2

The subject of experiment [5] is PC15. Described as above. As to conditions: P. falciparum in erythrocytes, SYBR Green DNA, 72 h; series mostly up to 28.7 µM. The method, boiled down: as §2
Experiment [6] deals with PC26. Described as above. To be noted: P. falciparum in erythrocytes, SYBR Green DNA, 72 h; series mostly up to 28.7 µM. In short, it runs like this:
as §2

Experiment [7] deals with PC49. The experiment is described as above. As to conditions: P. falciparum in erythrocytes, SYBR Green DNA, 72 h; series mostly up to 28.7 µM. In short, it runs like this: as §2
Experiment [8] concerns SC27B. Described as above. As to conditions: P. falciparum in erythrocytes, SYBR Green DNA, 72 h; series mostly up to 28.7 µM. In short, it runs like this:
as §2

Experiment [9] relates to TAB109. The experiment is described as above. To be noted: P. falciparum in erythrocytes, SYBR Green DNA, 72 h; series mostly up to 28.7 µM. In short, it runs like this: as §2
Experiment [10] deals with TAB113. The experiment is described as above. As to conditions: P. falciparum in erythrocytes, SYBR Green DNA, 72 h; series mostly up to 28.7 µM. In short, it runs like this:
as §2

Experiment [11] has as its system TAB165. Described as above. As to conditions: P. falciparum in erythrocytes, SYBR Green DNA, 72 h; series mostly up to 28.7 µM. In short, it runs like this: as §2
Experiment [12] has as its system W2. Described as above. As to conditions: P. falciparum in erythrocytes, SYBR Green DNA, 72 h; series mostly up to 28.7 µM. The method, boiled down:
as §2

In experiment [13] the test system is HEK293T. Put plainly: qHTS assay to identify novel small-molecules to repurpose for Merkel cell carcinoma treatment (AID 1296009). To be noted: MCC and control cell lines, CellTiter-Glo viability, 72 h. In short, it runs like this:
(§3)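 Cells were incubated with compound for 72 hr at 37 degree celsius before CellTiter-Glo addition. Luminescence was normalized with no-cell wells as full cytotoxicity and DMSO as baseline.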
A general note: In qHTS, concentration-response curves come from the screen itself.

Experiment [14] deals with P94_40. Put plainly: qHTS profiling for inhibitors of Plasmodium falciparum proliferation (AID 504749). To be noted: P. falciparum in erythrocytes, SYBR Green DNA, 72 h. The method, boiled down:
as §2

The test system of experiment [15] is MKL-2. Put plainly: qHTS assay to identify novel small-molecules to repurpose for Merkel cell carcinoma treatment (AID 1296009). To be noted: MCC and control cell lines, CellTiter-Glo viability, 72 h. The method, boiled down:
as §3
Also: nearly all actives have a fitted effect of over 60% in size.
Potency is read from the fitted curve at half-maximal effect.

Turning to `CS(=O)(=O)NC(=O)CCC/C=C\C[C@H]1C(=O)C[C@@H](O)[C@@H]1/C=C/[C@H](O)COc1ccccc1`, in [1], the max response was -12.3%.

In the case of `CC(O)(C(=O)O)C1CCC2(C)C1CCC1(C)C2CCC2C3(C)CCC(O)C(C)(COC4OC(CO)C(O)C(O)C4O)C3CCC21C` (configuration not stated), the max response is 1.95% in [1] and -2.95% in [2].

Turning to `O=c1cc(N2CCOCC2)nc2c3ccccc3ccn12`, the max response in experiment [1] was -19.2%; in experiment [2] it was -3.69%.

In the case of `CCNC(=O)C#Cc1ccc2c(C(=Nc3ccc(CN(C)C)cc3)c3ccccc3)c(O)[nH]c2c1`, the Potency in [1] is 28.2 nM (active); in experiment [2] it was 709 nM (active).

As to `CCN(CC)C(=O)c1ccc(Nc2nc(OCC3CCCCC3)c3[nH]cnc3n2)cc1`, the Potency in [2] was 10300 nM (active).

Consider `COc1cc([C@@H]2c3cc4c(cc3C(O[C@@H]3O[C@@H]5COC(c6cccs6)O[C@H]5[C@H](O)[C@H]3O)C3COC(=O)[C@@H]32)OCO4)cc(OC)c1O` (some centres not stated), for which, in experiment [1], the Potency is 3660 nM (active).

Turning to `CCCOc1ccc(CCc2nc3cc(-c4c(C)noc4C)ccc3n2CCN2CCOCC2)cc1`, the results for the max response in experiment [1] and in [2] were -3.99% and -3.98%, respectively.

Consider `COc1cc2ncnc(Oc3ccc(CC(=O)Nc4cnn(C(C)C)c4)cc3)c2cc1OC`, for which the max response in experiment [1] was 0.878%. In addition, the Potency in experiment [2] is 23100 nM (active).

Consider `CCCCCCCCCCCCCCCCCC(=O)[O][Al]`, for which the max response in experiment [1] is -8.23%.

Turning to `O=C(O)CC(O)(CC(=O)O)C(=O)O`, the max response in experiment [1] is -1.69%.

For `O=C(Nc1ccnc(NC(=O)C2CC2)c1)c1c(Cl)cccc1Cl`, the results for the Potency in [1] and in experiment [2] were 20600 nM (active) and 6510 nM (active), respectively.

As for `CN(C)CCN(Cc1ccc(-c2ccc(CNCCc3ccccc3)cc2)cc1)C(=O)CCC1CCCC1`, the results for the Potency in experiment [1] and in [2] were 4610 nM (active) and 4110 nM (active), respectively.

Take `CC1(S(=O)(=O)O)CC(=O)c2ccccc2C1=O` (configuration not stated): the max response in experiment [1] is 5.99%.

On to `CCC(C)C(=O)OC1C(C)C2(O)C(C=C(CO)CC3(O)C(=O)C(C)=CC32)C2C(C)(C)C12OC(=O)C(C)C` (configuration not stated), for which the max response is 7.48% in [1] and -1.26% in [2].

`CCCOc1ccc2nc(NC(=O)OC)sc2c1`: the Potency result in [3], in experiment [4], in [5], in experiment [6], in [7] and in experiment [8] was “inactive” throughout. In addition, the Potency result in experiment [9], in experiment [10], in experiment [11] and in experiment [12] was “inactive” throughout. The Potency in experiment [1] is 10300 nM (active).

Consider `C[C@H](Oc1cc(-n2cnc3ccc(CN4CCN(C)CC4)cc32)sc1C(N)=O)c1ccccc1C(F)(F)F`, for which the Potency in experiment [1] is 1030 nM (active); in [2] it was 18400 nM (active); in [13] it was 1300 nM (active).

With `CC(=O)O[C@@H]1[C@@H](OC(C)=O)[C@H](C)O[C@@H](O[C@H]2[C@@H]3C=CO[C@@H](O[C@@H]4O[C@H](CO)[C@@H](O)[C@H](O)[C@H]4O)[C@@H]3[C@@]3(CO)O[C@@H]23)[C@@H]1OC(=O)/C=C/c1ccccc1`, the max response is 2.67% in experiment [1] and -8.05% in experiment [2].

Regarding `C=C1C(=O)OC2C3=C(C)C(=O)CC3C(C)CC(O)C12` (configuration not stated), the max response in experiment [1] is 9.21%; in experiment [2] it was -16.4%.

In the case of `CC(=O)O[C@@H]1[C@H](O[C@@H]2O[C@@H](CO)[C@H](O)[C@H]2O)[C@@H](O[C@@H]2O[C@@H](C)[C@H](O[C@@H]3OC[C@@H](O)[C@H](O)[C@H]3O)[C@@H](O)[C@H]2O)[C@H](OC(=O)[C@]23CCC(C)(C)C[C@H]2C2=CCC4[C@@]5(C)CC[C@H](O[C@@H]6O[C@H](C(=O)O)[C@@H](O)[C@H](O)[C@H]6O[C@@H]6O[C@H](CO)[C@H](O)[C@H](O)[C@H]6O)[C@@](C)(C=O)C5CC[C@@]4(C)[C@]2(C)C[C@H]3O)O[C@@H]1C` (some centres not stated), the values for the max response in [1] and in experiment [2] were 8.09% and -0.852%, respectively.

On to `C=CCNC1=C2C[C@@H](C)C[C@H](OC)[C@H](O)[C@@H](C)/C=C(\C)[C@H](OC(N)=O)[C@@H](OC)/C=C\C=C(/C)C(=O)NC(=CC1=O)C2=O`, for which the Potency was 1260 nM (active) in experiment [3]; 794 nM (active) in experiment [14]; 2000 nM (active) in [4]; 2000 nM (active) in [5]; 1510 nM (active) in experiment [6]; 6310 nM (active) in experiment [7]. Also, the Potency in [8] is 1780 nM (active); in experiment [9] it was 2000 nM (active); in [10], 1780 nM (active); in experiment [11], 1410 nM (active); in experiment [12], 1200 nM (active). In addition, the max response in experiment [1] is -34.3%.

On to `C=C[C@]1(C)C[C@H](O)[C@H]2C(=C)C(=O)O[C@@H]2[C@H]1C(=C)CO`, for which the outcome in experiment [1] was inactive. Also, in experiment [2], the max response is -30%.

With `COC(=O)C1=C(C)NC(C)=C(C(=O)O[C@H]2CCN(Cc3ccccc3)C2)[C@H]1c1cccc([N+](=O)[O-])c1`, the max response in experiment [1] is -25.4%.

With `CC(=O)CC(=O)Nc1ccc(Cl)c(C(F)(F)F)c1`, the Potency in [1] is 23100 nM (active).

With `Oc1cccc(-c2c3nc(c(-c4cccc(O)c4)c4ccc([nH]4)c(-c4cccc(O)c4)c4nc(c(-c5cccc(O)c5)c5ccc2[nH]5)CC4)C=C3)c1`, the Potency in [1] was 16400 nM (active); in experiment [15], 13300 nM (active).

Turning to `CCC/C=C/c1cc2c(C=O)c(O)c(CC=C(C)C)cc2o1`, the max response in [1] was 3.3%; in [2], -11.8%.
